HT1080-NT tox: kills 2HG-producing HT-1080-NT fibrosarcoma cells; Potency, µM (series often up to 46.1 µM), without a hit: at the highest dose activity, negative = less viability, most hits filed as cytotoxic; AID 686970; actives 1.6% (n = 360,000); HT-1080-NT fibrosarcoma viability, CellTiter-Glo ATP luminescence, 48 h;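 further: NT is the 2HG producing partner of a matched IDH1 knockdown line; 0% = DMSO-treated cells and -100% = media-only wells without cells; nearly all actives have a fitted effect of over 55% in size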
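Viability of the 2HG-overproducing fibrosarcoma line after 48 hours of compound exposure at 37 degrees C was determined by luminescence with CellTiter-Glo, and concentration-effect curves were then fitted and categorized.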
ATXN viability: cell viability loss in ATXN counter-screen | AID 651635 | actives 0.49% (n = 400,000) | S2 cells (HEK-293 line with an ATXN2-luciferase reporter) viability, CellTiter-Fluor protease fluorescence, 24 h | Potency, µM (doses to about 56.7 µM), hits mostly cytotoxic; further: nearly all actives have a fitted effect of over 40% in size
ATXN2 expr inh: inhibitors of ATXN2 expression | actives 0.72% (n = 360,000) | Potency, µM (top dose mostly 57 µM), for the others: top-dose activity change, negative = inhibition, usual class: inhibitors | HEK-293 ATXN2-luciferase reporter, luminescence, 24 h | AID 1745845; further: on the % scale 0 is the no-effect control and ±100 the full control effect; nearly all actives have a fitted effect of over 55% in size
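qHTS (up to 57 uM final) was run with 24 h compound exposure of reporter cells at 37 °C. Each well was multiplexed: SteadyGlo luminescence measured ATXN2-luciferase expression after a fluorogenic Gly-Phe-AFC viability readout (25 uM final).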
KB-V1 cytotox: kills drug-selected multidrug resistant KB-V1 cells. AID 1347076. Potency, µM (doses to about 46.1 µM), actives largely listed as cytotoxic. KB-V1 MDR cells viability, CellTiter-Glo, 72 h. actives 3.4% (n = 400,000); further: on the % scale 0 is the no-effect control and ±100 the full control effect; nearly all actives have a fitted effect of over 60% in size
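Potencies derive from concentration-effect curves fitted to normalized luminescence (CellTiter-Glo) of KB-V1 cells treated for 72 h at 37 degrees C in phenol-red-free DMEM containing 10% FBS.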
KB-3-1 tox: kills parental KB-3-1 adenocarcinoma cells | Potency, µM (top dose mostly 46.1 µM), actives largely listed as cytotoxic | actives 1.4% (n = 400,000) | KB-3-1 viability, CellTiter-Glo ATP luminescence, 72 h; further: on the % scale 0 is the no-effect control and ±100 the full control effect; nearly all actives have a fitted effect of over 60% in size
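Cytotoxicity measured as CellTiter-Glo luminescence after 72 h at 37 C. Compound titrations were pinned onto drug-naive KB-3-1 parental adenocarcinoma cells grown in DMEM with 10% FBS, and normalized data fitted to concentration-response curves.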
HT1080 IDH1KD tx: HT-1080 IDH1 knockdown cell toxicity (counter line); HT-1080 IDH1 knockdown viability, ATP luminescence, 48 h; actives 2% (n = 360,000); Potency, µM (series often up to 46.1 µM), without a hit: top-dose activity, negative = toxicity, usual class: cytotoxic;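 further: 0% = DMSO wells and -100% = cell-free medium wells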
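IDH1KD HT-1080 cells, 750/well, RPMI + 5% FBS; compound pinned after 2 h settling; 48 h, 37 °C; CellTiter-Glo luminescence; % activity normalised to DMSO and no-cell wells; curves fitted, classed by r2 and efficacy.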
* marks the source's active call; other numbers are inactive results; i = inactive; ? = inconclusive; . = no result shown. Sampled rows, rich in hits. Any-hit rate of the full collection: about 6.2%. The call rests on the fitted dose curve; in most records, active means well fitted curve in the direction sought with a large enough effect; inconclusive means small, poorly fitted or top-dose-only effect, or another doubt; inactive means no such curve, though single readings can be large; an effect the other way counts as inactive or inconclusive. Potency means the concentration at half of the fitted maximal effect.

SMILES	HT1080-NT tox	ATXN viability	ATXN2 expr inh	KB-V1 cytotox	KB-3-1 tox	HT1080 IDH1KD tx
N#Cc1nc(-c2ccc(OCc3ccccc3Cl)cc2)oc1N1CCCCCC1	.	.	.	i	i	.
CCCCCCCCCOC(=O)CNc1nc(C#N)nc(NCC(=O)OCCCCCCCCC)n1	.	.	.	i	?	.
CCCCN(CCCNC(=O)c1c(C)oc2nc[nH]c(=O)c12)Cc1ccccc1	.	i	12%	i	i	.
O=C(Nc1ncc(SCCN2CCCC2)s1)[C@]1(c2ccc(S(=O)(=O)C3CC3)cc2)C[C@@H]1C1CCCCC1	.	.	27µM*	.	.	.
CCOC(=O)[C@]12CCC=C1N(Cc1cccc3ccccc13)C(=O)[C@H](CC(=O)NCCCCc1ccccc1)C2	-18%	?	-29%	16µM*	?	-19%
CC(C)NC(=O)Cn1c(SCC(=O)N2CCc3ccccc3C2)nc2ccccc21	14%	i	29%	12µM*	i	8%
COc1ccc(OC)c(-c2cc(Cl)c3c(c2)CC(CNC(=O)[C@@H]2CCCN2C(C)=O)O3)c1 (some centres undefined)	.	i	.	.	.	.
N#CC1=C2SCC(O)(c3ccccc3)N2C(=O)CC1c1cccs1 (centres undefined)	0.63µM*	i	34%	0.58µM*	0.73µM*	0.35µM*
O=C(Nc1nc2cc3c(cc2s1)OCCO3)c1ccc([N+](=O)[O-])o1	?	i	17%	?	3.3µM*	?
Cc1ccc(CNC(=O)C(C)n2nc(C)c3sc4ccccc4c3c2=O)cc1 (centres undefined)	.	.	.	i	i	.
COc1ccccc1S(=O)(=O)Cc1ccc(C(=O)N2CCN(c3ccccc3)CC2)o1	0%	i	-23%	?	?	-11%
Cn1c(=O)c2c(nc(N3CCCCC3)n2CCSc2nc3ccccc3s2)n(C)c1=O	2%	i	-9%	?	i	-8%
O=C(NNc1ccc([N+](=O)[O-])cc1[N+](=O)[O-])c1ccco1	18µM*	?	?	i	?	?
C=CC[C@H](CC(=O)N(CCO)Cc1ccccc1)C(=O)N[C@H](COC(=O)[C@@H](CC=C)Cc1ccc(F)cc1)C(C)(C)C	-30%	.	?	i	i	?
Cc1csc(SCC(=O)N2CCOc3ccc(C(O)C4CCCCC4)cc3C2)n1 (centres undefined)	.	i	.	.	.	.
CN(C)CCN(C(=O)c1ccc2ccccc2c1)c1nc2cc3c(cc2s1)OCCO3	-4%	i	15%	i	i	-4%
CC(=O)c1cccc(Nc2ccc(-c3ccccc3F)nn2)c1	0%	i	55%	i	i	-4%
COc1ccccc1C(=O)Nc1ccc2c(c1)OCCO2	-18%	i	56%	i	i	-9%
COC(=O)c1sc2ccccc2c1S(=O)(=O)N1CCN(c2ccc(C(C)=O)cc2)CC1	.	i	5%	i	i	.
CNc1ccc(C(=O)c2ccccc2C(=O)O)cc1[N+](=O)[O-]	0%	i	.	i	i	-2%
Cc1cccc(NC(=O)C2CCN(S(=O)(=O)c3cccc4nsnc34)CC2)c1C	.	i	0%	i	i	.
COc1ccc(NC(=O)C(NC(=O)c2ccccc2)C(C)C)cc1 (centres undefined)	0%	i	1%	21µM*	i	?
CC(=O)CCSc1ncnc2sc(-c3ccccc3)cc12	-5%	i	91%	i	i	-4%
CCCCSc1nc2c([nH]1)c(=S)n(C)c(=O)n2C	2%	?	?	1.5µM*	7.3µM*	9%
CCCCCCn1c(N2CCN(c3ccccc3)CC2)nc2c1c(=O)[nH]c(=O)n2C	-16%	i	-14%	?	?	?
SMILES	HT1080-NT tox	ATXN viability	ATXN2 expr inh	KB-V1 cytotox	KB-3-1 tox	HT1080 IDH1KD tx
O=C1c2ccccc2NC(c2cccc(Cl)c2)N1N=C1CCCCCC1 (centres undefined)	15%	i	16%	26µM*	?	8%
CC(C)N1CCN(c2cccc(Nc3nn4c(=O)c5ccccc5nc4s3)c2)CC1	.	.	.	i	i	.
O=C(CSCCc1ccccn1)Nc1ccccn1	3%	i	1%	i	?	-5%
O=C1C=C(c2c(O)ccc3ccccc23)c2ccccc2C1=O	7.3µM*	.	16µM*	i	?	?
Nc1cc(Cl)cc2c1-c1ccc(Cl)cc1C2O (centres undefined)	-15%	?	-5%	?	?	-10%
CCOC(=O)c1sc2ncn(CC(=O)Nc3ccc(OC)c(Cl)c3)c(=O)c2c1C	.	i	3%	i	i	.
COc1ccc(-n2cc(-c3ccc(C)cc3)[n+]3c2SCC3)cc1	2.9µM*	i	?	i	?	2.3µM*
COc1ccc(OC)c(Nc2ncnc3sccc23)c1	17%	i	.	i	i	1%
COc1ccc(C)cc1N/C(N)=N/c1nc(C)cc(C)n1	0%	i	-26%	?	i	-20%
Cc1nn(C)c(C)c1/C=C(/C(=O)C(C)(C)C)n1cncn1	-13%	i	-18%	?	i	?
Oc1cccc(-c2csc(C(O)(c3ccccc3)C(F)(F)F)n2)c1 (centres undefined)	?	i	13%	i	i	-17%
O=C(Nc1cccc(S(=O)(=O)N2CCCC2)c1)c1cccc(S(=O)(=O)N2CCOCC2)c1	-4%	?	.	i	i	7%
C=CCNC(=O)/C(C#N)=C/c1c(N(Cc2ccccc2)Cc2ccccc2)nc2ccccn2c1=O	-5%	?	-26%	18µM*	i	-29%
CCN(CC)S(=O)(=O)c1ccc(/C=C/C(=O)Nc2ccc(F)c(F)c2F)cc1	-23%	i	-17%	?	4.6µM*	?
CCOCCCNC(=O)c1cc(-c2ccc(Br)s2)nc2ccccc12	-9%	i	-20%	i	?	-8%
O=C(Nc1ccc(C(O)(C(F)(F)F)C(F)(F)F)cc1)c1ccc(Cl)c([N+](=O)[O-])c1	?	?	?	?	?	23µM*
COc1cc(Cl)c(C)cc1NC(=O)c1cc2c(=O)oc3ccccc3c2s1	.	i	1%	i	i	.
COc1ccc(Cl)cc1NS(=O)(=O)c1c(C)nc2scc(C)n2c1=O	.	i	-10%	i	i	.
COc1ccc2c(c1)C(SCC(=O)NCCc1ccc(Cl)cc1)CC(C)(C)O2 (centres undefined)	-6%	?	28µM*	i	i	-15%
CCC(O)CNC(=O)c1cnn(-c2ncc3c(n2)-c2ccccc2CCC3)c1C1CC1 (centres undefined)	.	i	.	.	.	.
Cc1c(C(=O)Nc2ccc(S(=O)(=O)N(C)C3CCN(C)CC3)cc2)oc2c(Cl)cccc12	?	.	25µM*	?	?	?

Screens from PubChem BioAssay.
